PubChem BioAssay
The source made the active and inactive calls.

Key:
[1] = test system: PRMT1 (protein arginine N-methyltransferase 1); test: PRMT1 binders on small-molecule microarrays, primary screen, biochemical, small-molecule microarray, 635 nm fluorescence (AID 1088); conditions: small-molecule microarray binding, higher = more signal;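 also: binding of Prmt1 protein to compounds spotted on small-molecule microarray slides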
[2] = yeast growth modulation, basal conditions, primary screen, YJM789 clinical isolate, OD600, 24 h (AID 1089);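 also: growth of clinical yeast isolate S. cerevisiae YJM 789 seeded 1000 cells per well; test concentration not given here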; conditions: S. cerevisiae YJM789 growth, higher = more signal, called active from +8 up or from −8 down
[3] = fission yeast growth modulation, primary screen, strain 972, OD600, 24 h, no modulator (AID 1090);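 also: basal condition with compound alone and no growth modifier present; test concentration not given here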; conditions: S. pombe 972 growth, higher = more signal, called active from +8 up or from −8 down
[4] = S. cerevisiae growth modulation with rapamycin, primary screen, strain BY4716, OD600, 96 h (AID 1091); conditions: higher = more signal, called active from +8 up or from −8 down; also: test concentration not given here
[5] = biological target: Torsin-1A-interacting protein 2 (Homo sapiens) (UniProt Q8NFQ8); test: LULL1 binders on small-molecule microarray, primary screen, cell lysate, human LULL1 lysate, 635/667 nm fluorescence (AID 1092); conditions: hLULL1 lysate binding, 635 nm fluorescence, higher = more signal;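 also: probe is lysate of COS7 cells overexpressing human LULL1; score merges per-feature 667 nm fluorescence with signal-to-noise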
Chain of Torsin-1A-interacting protein 2 (Homo sapiens) (Q8NFQ8 whole entry, looked up): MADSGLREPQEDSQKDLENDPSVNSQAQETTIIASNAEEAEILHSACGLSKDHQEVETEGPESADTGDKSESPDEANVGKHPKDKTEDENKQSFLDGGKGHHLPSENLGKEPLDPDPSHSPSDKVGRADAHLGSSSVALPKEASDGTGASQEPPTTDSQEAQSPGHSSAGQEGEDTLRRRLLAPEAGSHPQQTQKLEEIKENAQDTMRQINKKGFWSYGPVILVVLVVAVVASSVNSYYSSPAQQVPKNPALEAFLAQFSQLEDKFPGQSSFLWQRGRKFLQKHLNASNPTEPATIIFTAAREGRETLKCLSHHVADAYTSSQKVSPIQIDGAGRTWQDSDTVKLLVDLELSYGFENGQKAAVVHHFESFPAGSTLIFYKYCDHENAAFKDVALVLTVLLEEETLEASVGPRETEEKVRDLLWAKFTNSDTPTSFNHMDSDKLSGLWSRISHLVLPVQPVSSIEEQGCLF

[6] = E. coli growth modulation, two-sided OD650, primary screen, E. coli filamentation project, strain DRC41, 24 h (AID 1093); conditions: OD650, 24 h, higher = more signal, called active from +8 up or from −8 down;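 also: MC1000 strain lacking acrAB efflux and sulA so SOS filamentation is blocked; test concentration not given here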
[7] = small-molecule microarray binders of probe aLefty2, primary screen, biochemical, biotinylated probe, 635/667 nm fluorescence (AID 1094); conditions: higher = more signal;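 also: score merges spot fluorescence near 667 nm with spot signal-to-noise ratio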
[8] = test system: Noggin (protein binding on small-molecule microarray); test: Noggin binders on small-molecule microarray, primary screen, biochemical, 635/667 nm fluorescence (AID 1095); conditions: 635 nm fluorescence, higher = more signal;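 also: score merges 667 nm feature fluorescence with signal to noise over triplicate slides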
[9] = biological target: Neurogenic locus notch homolog protein 3 (Homo sapiens) (UniProt Q9UM47); test: NOTCH3 binders on small-molecule microarray, primary screen, biochemical, 635/667 nm fluorescence (AID 1096); conditions: NOTCH3 binding, 635 nm fluorescence, higher = more signal
Chain of Neurogenic locus notch homolog protein 3 (Homo sapiens) (Q9UM47 whole entry, looked up): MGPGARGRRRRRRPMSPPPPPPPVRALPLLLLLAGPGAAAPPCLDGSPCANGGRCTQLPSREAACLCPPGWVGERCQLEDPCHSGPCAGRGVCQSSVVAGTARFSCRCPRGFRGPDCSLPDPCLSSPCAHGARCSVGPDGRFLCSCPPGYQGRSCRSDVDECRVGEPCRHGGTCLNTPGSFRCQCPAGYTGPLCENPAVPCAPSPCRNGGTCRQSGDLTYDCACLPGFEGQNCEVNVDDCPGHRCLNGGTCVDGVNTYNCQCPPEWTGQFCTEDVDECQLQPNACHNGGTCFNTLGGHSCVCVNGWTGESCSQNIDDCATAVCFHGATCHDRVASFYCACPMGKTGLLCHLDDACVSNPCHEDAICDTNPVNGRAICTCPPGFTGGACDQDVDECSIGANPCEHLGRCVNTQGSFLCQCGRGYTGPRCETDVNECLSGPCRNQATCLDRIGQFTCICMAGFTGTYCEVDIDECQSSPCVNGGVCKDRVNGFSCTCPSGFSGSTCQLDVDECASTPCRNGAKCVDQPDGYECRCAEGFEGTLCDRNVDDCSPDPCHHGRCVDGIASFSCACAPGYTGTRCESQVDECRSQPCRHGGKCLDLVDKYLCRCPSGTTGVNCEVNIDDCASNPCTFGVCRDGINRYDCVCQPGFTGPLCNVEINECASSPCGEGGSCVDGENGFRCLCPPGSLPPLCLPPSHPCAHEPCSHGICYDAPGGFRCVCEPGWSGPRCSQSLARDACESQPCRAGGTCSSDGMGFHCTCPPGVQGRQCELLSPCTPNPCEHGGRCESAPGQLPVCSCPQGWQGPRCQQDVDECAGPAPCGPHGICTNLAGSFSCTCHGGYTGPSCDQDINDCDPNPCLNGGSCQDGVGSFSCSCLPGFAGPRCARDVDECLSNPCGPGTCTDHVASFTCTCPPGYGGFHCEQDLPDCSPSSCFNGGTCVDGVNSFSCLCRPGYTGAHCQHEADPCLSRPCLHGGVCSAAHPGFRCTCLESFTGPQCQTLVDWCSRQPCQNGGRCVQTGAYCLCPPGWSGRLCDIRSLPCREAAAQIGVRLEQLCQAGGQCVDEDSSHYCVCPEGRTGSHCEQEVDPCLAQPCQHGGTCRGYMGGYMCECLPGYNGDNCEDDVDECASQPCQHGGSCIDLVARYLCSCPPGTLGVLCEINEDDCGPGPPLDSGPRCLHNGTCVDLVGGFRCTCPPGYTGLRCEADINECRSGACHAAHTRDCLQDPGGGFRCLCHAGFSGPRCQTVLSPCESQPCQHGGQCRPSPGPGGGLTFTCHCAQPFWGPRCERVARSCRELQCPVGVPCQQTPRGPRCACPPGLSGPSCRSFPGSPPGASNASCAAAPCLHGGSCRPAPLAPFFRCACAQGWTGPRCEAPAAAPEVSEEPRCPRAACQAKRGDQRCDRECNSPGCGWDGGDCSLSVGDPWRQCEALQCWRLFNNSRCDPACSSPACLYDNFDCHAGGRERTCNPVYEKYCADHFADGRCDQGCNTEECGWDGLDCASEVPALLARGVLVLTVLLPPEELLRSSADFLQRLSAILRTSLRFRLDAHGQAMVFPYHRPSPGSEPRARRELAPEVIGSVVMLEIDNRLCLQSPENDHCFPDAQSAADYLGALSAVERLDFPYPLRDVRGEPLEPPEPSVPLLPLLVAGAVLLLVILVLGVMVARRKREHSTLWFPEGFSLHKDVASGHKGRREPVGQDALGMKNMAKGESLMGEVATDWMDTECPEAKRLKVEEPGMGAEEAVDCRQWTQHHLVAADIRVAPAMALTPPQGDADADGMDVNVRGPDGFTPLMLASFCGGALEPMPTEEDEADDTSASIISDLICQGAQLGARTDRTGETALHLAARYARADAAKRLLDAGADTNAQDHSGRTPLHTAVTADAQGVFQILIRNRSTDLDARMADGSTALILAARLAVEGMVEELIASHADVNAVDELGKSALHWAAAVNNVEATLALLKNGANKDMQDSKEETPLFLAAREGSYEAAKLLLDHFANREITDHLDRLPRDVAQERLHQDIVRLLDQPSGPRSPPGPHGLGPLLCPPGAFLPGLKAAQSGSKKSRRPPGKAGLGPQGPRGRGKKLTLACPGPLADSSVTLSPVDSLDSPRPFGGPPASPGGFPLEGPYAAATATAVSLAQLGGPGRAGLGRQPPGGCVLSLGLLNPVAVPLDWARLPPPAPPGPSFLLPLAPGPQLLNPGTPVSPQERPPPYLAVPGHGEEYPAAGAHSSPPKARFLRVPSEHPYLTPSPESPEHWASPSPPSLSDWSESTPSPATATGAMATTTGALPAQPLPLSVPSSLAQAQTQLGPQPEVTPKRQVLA

[10] = small-molecule microarray binders of probe aEGFR, primary screen, biochemical, biotinylated probe, 635/667 nm fluorescence (AID 1097); conditions: higher = more signal;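 also: probe is a biotinylated anti-EGFR antibody binding compounds printed on slides; score combines fluorescence near 667 nm and signal to noise of each spot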

For `O=C1O[C@H](c2ccccc2)[C@H](c2ccccc2)N2[C@H]1[C@@H](C(=O)NC[C@H](O)c1ccccc1)[C@]1(C(=O)Nc3ccccc31)[C@H]2c1ccccc1OCCO`, which composite z-score [1] is on record?
Its composite z-score is 1.55.

And the z-score [2]?
Its z-score is 0.837 (inactive).

And the z-score [3]?
Its z-score is 0.468 (inactive).

What about the z-score [4] of the same compound?
The z-score was 4.03 (inactive).

And the composite z-score [5]?
The composite z-score was 2.92.

And the z-score [6]?
The z-score was 2.05 (inactive).

And the composite z-score [7]?
Its composite z-score is -0.181.

And the composite z-score [8]?
Its composite z-score is 1.71.

And the composite z-score [9]?
The composite z-score was 0.723.

What about the composite z-score [10] of the same compound?
Its composite z-score is -0.109.

Which results are given for `O=C(NCc1ccccc1)[C@]1(Cc2ccccc2)N=C(c2ccc(OCCCO)cc2)O[C@@H]1c1ccccc1`?
composite z-score [1]: 0.882; z-score [2]: 1.83 (inactive); z-score [3]: 1.26 (inactive); z-score [4]: 18.9 (active); composite z-score [5]: 2.68; z-score [6]: -1.26 (inactive); composite z-score [7]: 0.0609; composite z-score [8]: -0.102; composite z-score [9]: 0.256; composite z-score [10]: 0.676

What does the source list for `O=C1c2ccccc2C(=O)C2CC([C@H]3Oc4ccccc4S(=O)(=O)N4CCC[C@@H]34)=CCC12` (stereo not given in full)?
composite z-score [1]: -0.739; z-score [2]: 0.151 (inactive); z-score [3]: -0.717 (inactive); z-score [4]: 0.388 (inactive); composite z-score [5]: -0.312; z-score [6]: 1.47 (inactive); composite z-score [7]: -0.116; composite z-score [8]: 0.162; composite z-score [9]: -0.42; composite z-score [10]: -0.124

Which composite z-score [1] does the source give for `C=CCOC(=O)[C@@H]1[C@H]2C(=O)O[C@H](c3ccccc3)[C@H](c3ccccc3)N2[C@H](c2ccc(OCCOC(=O)[C@H]3C[C@H]4C(=O)N[C@@H](Cc5ccccc5)C(=O)N4[C@H]3c3cccc(OCCO)c3)cc2)[C@@]12C(=O)Nc1ccc(I)cc12` here?
Its composite z-score is 1.53.

And the z-score [2]?
The z-score was 2.59 (inactive).

And the z-score [3]?
Its z-score is -2.26 (inactive).

And the z-score [4]?
The z-score was 0.874 (inactive).

What about the composite z-score [5] of the same compound?
Its composite z-score is 1.93.

What about the z-score [6] of the same compound?
Its z-score is -1.07 (inactive).

What about the composite z-score [7] of the same compound?
The composite z-score was -0.193.

And the composite z-score [8]?
The composite z-score was 1.59.

And the composite z-score [9]?
The composite z-score was 1.03.

What about the composite z-score [10] of the same compound?
The composite z-score was 0.276.

What does the source list for `COC(=O)[C@@]1(Cc2ccc(OC)cc2)[C@H]2c3cc(C(=O)N4CCCC4)n(Cc4ccc(C)o4)c3C[C@H]2CN1C(=O)c1ccccc1`?
composite z-score [1]: 0.622; z-score [2]: -19.7 (active); z-score [3]: -15.7 (active); z-score [4]: -2.14 (inactive); composite z-score [5]: 3.24; z-score [6]: -0.715 (inactive); composite z-score [7]: 0.292; composite z-score [8]: 0.355; composite z-score [9]: 1.07; composite z-score [10]: 0.0059

Which results are given for `CCOC(=O)C[C@H]1[C@H](OC(=O)c2ccccc2-c2ccccc2)[C@@H](NC(=O)c2ccccc2)c2cc(OCCCO)ccc2N1C(=O)Cc1ccc(OC)cc1`?
composite z-score [1]: -0.175; z-score [2]: -0.211 (inactive); z-score [3]: -0.0183 (inactive); z-score [4]: 0.452 (inactive); composite z-score [5]: 0.601; z-score [6]: -0.922 (inactive); composite z-score [7]: -0.0963; composite z-score [8]: -0.0496; composite z-score [9]: -0.196; composite z-score [10]: -0.108

What does the source list for `COCCCNC(=O)[C@]1(Cc2ccccc2)N=C(c2ccc(OCCCO)cc2)O[C@@H]1c1ccccc1N=[N+]=[N-]`?
composite z-score [1]: 1.56; z-score [2]: -0.499 (inactive); z-score [3]: -0.357 (inactive); z-score [4]: 1.37 (inactive); composite z-score [5]: 3.16; z-score [6]: 0.49 (inactive); composite z-score [7]: -0.02; composite z-score [8]: 1.67; composite z-score [9]: 1.15; composite z-score [10]: -0.0238

Which results are given for `COc1ccc([Si](C)(C)[C@@H]2[C@@H](CCO)O[C@]3(C(=O)N(Cc4ccccc4)c4ccc(N5C(=O)COc6ccccc65)cc43)[C@H]2C)cc1`?
composite z-score [1]: 1.39; z-score [2]: 1.56 (inactive); z-score [3]: 0.504 (inactive); z-score [4]: 9.67 (active); composite z-score [5]: 1.74; z-score [6]: 2.61 (inactive); composite z-score [7]: -0.0511; composite z-score [8]: 1.09; composite z-score [9]: 0.624; composite z-score [10]: -0.187

For `C=CCC(OC(C)=O)[C@@H]1[C@@H](N(Cc2cccc3ccccc23)C(=O)c2ccc(C)cc2)c2cc(OCCCO)ccc2N1C(=O)c1ccc2ccccc2c1` (stereo not given in full), which composite z-score [1] is on record?
The composite z-score was 0.377.

And the z-score [2]?
Its z-score is -0.844 (inactive).

What about the z-score [3] of the same compound?
Its z-score is 0.148 (inactive).

And the z-score [4]?
The z-score was -0.302 (inactive).

What about the composite z-score [5] of the same compound?
The composite z-score was 1.19.

What about the z-score [6] of the same compound?
The z-score was 0.649 (inactive).

What about the composite z-score [7] of the same compound?
Its composite z-score is -0.0574.

What about the composite z-score [8] of the same compound?
The composite z-score was 0.684.

What about the composite z-score [9] of the same compound?
Its composite z-score is 0.103.

And the composite z-score [10]?
Its composite z-score is -0.0432.

Which results are given for `[N-]=[N+]=Nc1ccccc1[C@H]1OC(c2ccc(OCCCO)cc2)=N[C@@]1(Cc1ccccc1)C(=O)NCc1ccccc1`?
composite z-score [1]: 1.57; z-score [2]: -2.78 (inactive); z-score [3]: -2.1 (inactive); z-score [4]: 1.12 (inactive); composite z-score [5]: 2.79; z-score [6]: 1.81 (inactive); composite z-score [7]: -0.0192; composite z-score [8]: 0.641; composite z-score [9]: 1.04; composite z-score [10]: -0.0066

For `[N-]=[N+]=NCc1ccccc1C[C@]1(C(=O)NCCN2CCOCC2)N=C(c2ccc(OCCCO)cc2)O[C@H]1c1ccccc1`, which composite z-score [1] is on record?
The composite z-score was 1.54.

What about the z-score [2] of the same compound?
The z-score was -2.01 (inactive).

What about the z-score [3] of the same compound?
The z-score was -0.85 (inactive).

And the z-score [4]?
The z-score was -2.06 (inactive).

What about the composite z-score [5] of the same compound?
The composite z-score was 3.22.

What about the z-score [6] of the same compound?
The z-score was 0.677 (inactive).

What about the composite z-score [7] of the same compound?
Its composite z-score is -0.0519.

And the composite z-score [8]?
The composite z-score was 1.88.

What about the composite z-score [9] of the same compound?
Its composite z-score is 0.626.

What about the composite z-score [10] of the same compound?
The composite z-score was -0.0382.

With `COc1ccc(CCNC(=O)[C@@H]2c3ccccc3C(=O)N(Cc3ccccc3C(F)(F)F)[C@H]2c2ccc(CO)cc2)cc1` as the compound, how does the composite z-score [1] read?
Its composite z-score is 0.77.

And the z-score [2]?
Its z-score is -0.0666 (inactive).

And the z-score [3]?
Its z-score is 0.057 (inactive).

What about the z-score [4] of the same compound?
The z-score was -0.0429 (inactive).

What about the composite z-score [5] of the same compound?
Its composite z-score is 2.92.

What about the z-score [6] of the same compound?
Its z-score is 0.415 (inactive).

What about the composite z-score [7] of the same compound?
Its composite z-score is 0.0258.

What about the composite z-score [8] of the same compound?
The composite z-score was -0.185.

What about the composite z-score [9] of the same compound?
Its composite z-score is -0.0818.

What about the composite z-score [10] of the same compound?
The composite z-score was -0.216.

For `C#CCNS(=O)(=O)N(C)C`, which composite z-score [1] is on record?
The composite z-score was 0.392.

And the z-score [2]?
The z-score was 1.24 (inactive).

What about the z-score [3] of the same compound?
The z-score was 0.783 (inactive).

What about the z-score [4] of the same compound?
Its z-score is 0.689 (inactive).

And the composite z-score [5]?
Its composite z-score is 0.43.

And the z-score [6]?
The z-score was 0.663 (inactive).

And the composite z-score [7]?
The composite z-score was -0.139.

And the composite z-score [8]?
Its composite z-score is 0.4.

And the composite z-score [9]?
The composite z-score was 0.579.

And the composite z-score [10]?
The composite z-score was -0.054.
